# High-throughput results: PubChem BioAssay, several laboratories
# CYP2C9 act – human CYP2C9 activators, primary screen, biochemical, luminescence | 96,000 compounds, 1.4% hits | activation factor at 5 µM | recombinant CYP2C9, luciferin-H conversion; hits give high values; factor 1 = untreated enzyme, 0 = blocked;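 active = activation factor of 2 or more for CYP2C9 at a 5 µM dose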;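 also: 0 = sulfaphenazole-blocked wells and 1 = vehicle-only wells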
# Target sequence (P11712 whole entry, looked up): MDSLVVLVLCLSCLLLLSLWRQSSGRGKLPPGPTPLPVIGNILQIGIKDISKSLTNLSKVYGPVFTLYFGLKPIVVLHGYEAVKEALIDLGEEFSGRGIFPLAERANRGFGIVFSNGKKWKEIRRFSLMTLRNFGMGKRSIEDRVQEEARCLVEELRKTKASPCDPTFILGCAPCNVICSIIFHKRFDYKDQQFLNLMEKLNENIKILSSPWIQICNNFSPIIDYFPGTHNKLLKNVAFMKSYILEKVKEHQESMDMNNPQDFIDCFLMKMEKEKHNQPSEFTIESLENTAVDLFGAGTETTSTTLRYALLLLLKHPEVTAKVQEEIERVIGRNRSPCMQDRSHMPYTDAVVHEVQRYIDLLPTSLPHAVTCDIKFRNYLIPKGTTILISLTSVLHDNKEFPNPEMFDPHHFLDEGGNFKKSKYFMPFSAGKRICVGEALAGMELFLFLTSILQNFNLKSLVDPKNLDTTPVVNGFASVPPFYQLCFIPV
# CYP2C9 inh – blockers of cytochrome P450 2C9 activity – biochemical, luminescence, ADME assay, primary screen | CYP2C9 Supersomes, luciferin-H conversion | inhibition, % at 5 µM | 96,000 compounds, 20% hits | AID 777, 2007;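 active = blocking of liver enzyme CYP2C9 beyond about 50% at 5 µM, limit read from the data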
# PostGolgi yeast – phenotypic screen on post-Golgi transport, primary screen; AID 739, 2007; 98,000 compounds, 0.9% hits; post-Golgi transport phenotypic cell assay; inhibition, % at 10 µM;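 also: yeast cells grown in 1536-well plates; yeast grown about 18 h at 30C before absorbance read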
# CYP2C19 inhib – blockers of cytochrome P450 2C19 activity – biochemical, luminescence, ADME assay, primary screen | CYP2C19 Supersomes, luciferin-H EGE luminescence, 30 min | AID 778, 2007 | 96,000 compounds, 21% hits | inhibition, % at 5 µM | P33261;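 active = CYP2C19 inhibition above a set limit at 5 µM in the primary screen, cut at about 50% in these data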;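 also: plate controls were negative control wells for no effect and 2.5 mM tranylcypromine positive control for full effect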
# CYP2C19 activ – human CYP2C19 activators, primary screen, biochemical, luminescence | recombinant CYP2C19, luciferin-H EGE luminescence; hits give high values; 0 = fully inhibited enzyme, 1 = untreated enzyme | activation factor at 5 µM | 96,000 tested, under 10 active;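 active = activation factor of at least 2 at 5 µM in the primary screen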;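 also: 0 = wells with 2.5 mM tranylcypromine and 1 = vehicle-only wells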
# PostGolgi ctrl – growth inhibition of yeast control strain, primary screen, counter-screen for post-Golgi transport modulator project; AID 738, 2007; inhibition, % at 10 µM; efflux-deficient yeast background strain, growth absorbance A615, 16 h; 98,000 compounds, 5% hits
# Starred values were filed as active, the others as inactive; . = no result shown. Shown are actives, neighbours in structure and some others; about 32% of the full set was active somewhere. Rule as the data show it, unless noted: active = inhibition above about 30%; inactive = the rest.
SMILES,CYP2C9 act,CYP2C9 inh,PostGolgi yeast,CYP2C19 inhib,CYP2C19 activ,PostGolgi ctrl
O=c1c2ccccc2nc(SCc2nnc(-c3ccccc3)o2)n1-c1ccccc1,0,95.4*,.,35.1,0.6,.
COc1ccc(CC(=O)OCC(=O)Nc2ncc(Cl)cc2Cl)cc1OC,0.8,15.9,0.9,51.4*,0.5,3.2
Cc1ccc(-c2nnc(SCC(=O)OC(C)C)n2N)cc1,1.1,-5.1,-2.3,4.5,1,-1.7
CC(C)CCNC(=O)COC(=O)c1ccc(Br)o1,0.7,26.4,-3.4,49.7,0.5,15.2
CC(C)CCNc1ncnc2c1nnn2Cc1ccccc1Cl,2.4*,-139.3,9.6,15.1,0.8,12.2
COc1cc(C2c3c(oc4ccccc4c3=O)C(=O)N2Cc2ccco2)ccc1O (centres undefined),0.6,42.0,-2.5,36.7,0.6,6.9
O=C(N/N=C/c1cccc([N+](=O)[O-])c1)c1ccc2nc[nH]c2c1,0.5,50.8*,-4.0,24.2,0.8,-5.3
O=S(=O)(c1ccc(-c2cn3ccccc3n2)cc1)N1CCOCC1,0.5,54.9*,-1.7,5.2,0.9,3.5
Cc1ccc(S(=O)(=O)Cc2c(C)noc2C)cc1,0.9,11.1,3.6,100.0*,0,9.2
COC(=O)c1ccc(-n2c(C)ccc2-c2ccccc2)cc1,0.1,86.0*,14.7,85.7*,0.1,9.7
O=C(O)c1cc2c(ccc3ccccc32)oc1=O,1.1,-12.7,-5.1,-5.7,1.1,-1.8
CC(=O)c1cccc(NC(=O)CCS(=O)(=O)c2cccc3nonc23)c1,0.9,11.7,15.1,22.3,0.8,11.0
Cc1nc(SCC(=O)NCCc2ccccc2)c2oc3ccccc3c2n1,0.4,58.4*,-19.4,64.8*,0.4,-1.9
Cc1nc2ccccc2n1CCC(=O)Nc1cccc(F)c1,0.8,17.8,2.7,21.1,0.8,7.5
Cc1ccc(C(=O)NNC(=O)C2CCN(c3nccc(C)n3)CC2)cc1,0.5,50.2*,12.2,9.9,0.9,3.9
O=S(=O)(c1ccc(N2CCCC2)cc1)C(F)(F)F,1.1,-12.2,13.9,2.7,1,7.9
O=C(CCCN1C(=O)c2ccccc2C1=O)Nc1ccccn1,.,.,4.9,.,.,-9.8
Cc1ccc(CC(=O)Nc2ccccc2N2CCOCC2)cc1C,0.2,83.2*,-17.1,39.7,0.6,7.3
CN(C)C(=O)CN(C)S(=O)(=O)c1ccc(Cl)cc1,1.1,-9.6,0.5,31.7,0.7,5.5
Cc1n[nH]c(=O)nc1NCC1CCCO1 (centres undefined),1.1,-7.1,3.0,-8.2,1.1,11.4
Cc1cc(C)c(S(=O)(=O)N2CCC(C(N)=O)CC2)cc1C,2.3*,-133.0,1.1,38.1,0.6,13.8
O=C(CN1C(=O)CCSc2ccccc21)Nc1ccc2c(c1)OCO2,0.3,70.4*,-2.1,90.0*,0.1,-7.5
O=C(Nc1cccc2nsnc12)c1ccc(-c2cccc(Cl)c2)o1,0.9,6.7,-2.6,14.1,0.9,-3.0
COCc1c(C(=O)N2CCN(c3ccc(C(F)(F)F)cn3)CC2)oc2ccccc12,0.9,7.2,3.2,79.8*,0.2,12.1
O=C(Nc1cccc(C(F)(F)F)c1)c1cccnc1N1CCN(c2ccccc2)CC1,0.5,49.4,-3.7,57.5*,0.4,13.4
O=C(CN1C(=O)COc2ccccc21)Nc1ccc2c(c1)OCCO2,0.7,33.2,-2.6,57.1*,0.4,2.4
CCCC(=O)n1nc(-c2ccco2)nc1N,1,3.7,1.1,14.5,0.9,-5.2
Cc1cccc(CC2CC(=O)N(C3CCCCC3)C2=O)c1 (centres undefined),0.4,58.0*,3.3,98.6*,0,4.9
